According to PubChem BioAssay AID527 (NMMLSC, 2006):
Screen size: about 24,000 compounds; about 65 (0.3%) were called active.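 The calls were made as follows: active = share of bacteria positive for the green fluorescent reporter and its mean brightness both inhibited by 50% or more; inactive = the rest, inconclusive results apart.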 What follows is part of a selection rich in actives, with near analogues and random picks from the rest.

Test: blockers of AIP-driven agr signalling in S. aureus – RNAIII-GFP reporter, flow cytometry, primary screen (AID 527);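 also: 0% = AIP-stimulated control and 100% = unstimulated bacteria without AIP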
Details: S. aureus RN6390 RNAIII-GFP reporter, AIP-induced, flow cytometry 3 h, at 2 µM, stronger effect = higher value
[1] = measured here: inhibition of GFP MFI

SMILES	inhibition	inhibition [1]
CC(=O)C1C(c2cccc(Oc3ccccc3)c2)NC(=O)NC1(O)C(F)(F)F (centres undefined)	18.4% (inactive)	32%
O=C(O)c1cccc2c1C(=O)N(C1CCCCC1)C2	0% (inactive)	21.1%
CCOC(=O)N1CCN(CC(=O)c2c(C)[nH]c3ccccc23)CC1	-0.6% (inactive)	7.3%
CCOC(=O)c1cc(NC(=O)SCC(=O)O)c(C)nc1C	-1.6% (inactive)	-14.7%
COc1ccc(C(=O)Nc2cccnc2)cc1C(=O)Nc1cccnc1	2.2% (inactive)	2.6%
COc1ccc(N2CCN(CCNC(=O)c3nnc(Cc4c(F)cccc4Cl)o3)CC2)cc1	-1.4% (inactive)	-14%
CCOC(=O)C1CCN(C(=O)C2CCN(S(=O)(=O)c3c(C)noc3C)CC2)CC1	-1.5% (inactive)	-40%
CCOC(=O)c1cn(CC(=O)Nc2ccc(C(C)C)cc2)nn1	2.3% (inactive)	13.3%
CCOC(=O)Cn1c(=O)oc2cc(S(=O)(=O)N(C)Cc3ccco3)ccc21	-6.4% (inactive)	-10.2%
COc1ccc(CC(=O)Nc2ccc(-c3nnc(-c4ccc(C)cc4)o3)cc2)cc1	7.6% (inactive)	35.1%
Cc1noc(COc2ccccc2OCC(O)CNC(C)(C)C)n1 (centres undefined)	-0.1% (inactive)	0.9%
COc1ccc(NC(=O)CCNC(=O)Cn2ccc3ccccc3c2=O)c(OC)c1	-1.1% (inactive)	-13.6%
COc1c(F)c(F)c(C(=O)O)c(Nc2ccccc2C)c1F	-1.7% (inactive)	-14%
COC(=O)Nc1ccc(S(=O)(=O)N(C)CC(F)(F)C(F)F)cc1	-3.8% (inactive)	-5.8%
COc1ccc(C2/C(=C(/O)c3ccc(OC(C)C)cc3)C(=O)C(=O)N2CCCN2CCOCC2)cc1 (centres undefined)	7.5% (inactive)	17.8%
COC(=O)Cn1c(=NC(=O)CSCC(=O)Nc2cc(C)on2)sc2ccccc21	0.4% (inactive)	4.6%
COc1cc2[nH]c(=S)n(CCN3CCCCC3C)c(=O)c2cc1OC (centres undefined)	2.3% (inactive)	17.7%
CCc1ccc(N2CC(C(=O)NC3=NCCS3)CC2=O)cc1 (centres undefined)	-0.9% (inactive)	-2.9%
CCC1=C(C(=O)OC)C(c2cc(OC)ccc2OC)C(C#N)=C(N)O1 (centres undefined)	-0.3% (inactive)	1.1%

SMILES	inhibition	inhibition [1]
COC(=O)c1ccc(NC(=O)C(C)N2C(=O)c3ccccc3C2=O)cc1 (centres undefined)	-1.2% (inactive)	-12.9%
CC(C)(C)C(=O)CCN1C(=O)C2(OCCO2)c2ccccc21	-2.2% (inactive)	-21.9%
Cc1ccccc1S(=O)(=O)Cc1ccc(C(=O)NCCN2CCCCC2C)o1 (centres undefined)	1.5% (inactive)	-6.9%
CCOc1ccc(C2C(C(=O)NC)=C(C)Nc3nc4ccccc4n32)cc1OC (centres undefined)	2.9% (inactive)	6.8%
CSc1cccc(NC(=O)C2CCCN2S(=O)(=O)c2ccc3c(c2)CCC(=O)N3)c1 (centres undefined)	8.9% (inactive)	21%
Cc1cc(C)c2c(n1)nn1c(N3CCOCC3)cc(C)nc21	-1.1% (inactive)	1.4%
O=C(CC(NCCN1CCOCC1)C(=O)O)Nc1cccc(Cl)c1 (centres undefined)	-0.4% (inactive)	7.8%
COc1cccc(CN2C(=O)CCC2(C)C(=O)NC2CCCCCC2)c1 (centres undefined)	-1.4% (inactive)	-12.5%
OCc1n[nH]c(CO)n1	-8.3% (inactive)	-35.9%
Cc1nc2ccc(S(=O)(=O)NCC(=O)NCCN3CCCCC3C)cc2s1 (centres undefined)	-2.2% (inactive)	-14.7%
CCN(CC)CCNC(=O)Cn1cnc2sc(C)c(S(=O)(=O)N3CCOCC3)c2c1=O	-4.4% (inactive)	-7.2%
O=C(O)Cc1ccc(-c2ccccc2)cc1	-0.8% (inactive)	3.1%
CC(C)OCCCNC(=O)CNC(=O)c1cccs1	-1.5% (inactive)	-15.3%
CC1CCN(c2oc(-c3ccccc3F)nc2C#N)CC1	0.5% (inactive)	3.2%
COc1cccc(N2CCN(C(=O)C3CCCN(S(=O)(=O)c4cnc[nH]4)C3)CC2)c1 (centres undefined)	-1.3% (inactive)	-0.6%
CC1CCCN(C(C(=O)Nc2ccc(C(C)C)cc2)c2ccc3c(c2)OCO3)C1 (centres undefined)	-2.3% (inactive)	0.9%
CC(C)(C)n1nc2c(c1NC(=O)c1ccc(S(=O)(=O)N3CCCC3)cc1)CS(=O)C2 (centres undefined)	-6.3% (inactive)	-9.9%
CCOC(=O)N1CCC(NC(=O)c2ccc3nc(N4CCOCC4)sc3c2)CC1	-5.4% (inactive)	-36.9%
